# Where “and” joins values, the source holds several entries; their conditions need not be identical. Equal entries are not always repeated. Hit rate of the full screen: of about 270,000 compounds, about 410 (0.15%) were called active. Rule as the data show it: active = activation above about 40%; inactive = the rest, inconclusive results apart. The list comes from a sample in which actives are over-represented; it also holds similar structures and randomly drawn compounds. Some compounds were tested as several samples or in several runs, with calls that do not always agree.
# Test system: Aedes aegypti neuropeptide Y-like receptor 7 (NPYLR7)
# Experiment: agonists of mosquito NPYLR7 receptor, primary screen, cell-based, Aedes aegypti, calcium fluorescence, mosquito biting behavior (AID 1259423);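 also: 0% = vehicle and 100% = reference agonist at the receptor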
# Conditions: HEK293T NPYLR7/Galpha15, GCaMP6s calcium fluorescence, at 10 µM, stronger effect = higher value
# [1] = measured here: Max-Min RFU normalised activation
Structure (SMILES),activation,activation [1]
CC(C)OCCCNC(=O)c1ccc(-c2cccc(C(F)(F)F)c2)s1,-2.79% (inactive),5.92%
COCCNC(=S)N(CCC#N)CCN(CCC#N)C(=S)NCCOC,-2.49% (inactive),-3.45%
O=C(Cc1cnn(-c2ccccc2)n1)N1CCCCCCC1,10.9% (inactive),7.94%
COc1ccccc1CNC1CC2CCC1(C)C2(C)C (stereo not given),7.42% (inactive),2.21%
COc1ccc(-c2nc(NC(=O)C3CCCC3)sc2C)cc1,-2.08% (inactive),2.65%
COc1ccc(N2C(=O)/C(=C\c3ccc(N(C)C)cc3)SC2=S)cc1,-3.18% (inactive),-7.36%
NC(=O)[C@@H]1CN2CCN(C(=O)c3ccco3)C[C@@H]2[C@H]1c1ccccc1,2.73% (inactive),0.0894%
Cc1c(C(=O)NCc2ccc(C#N)cc2)sc(=O)n1Cc1ccc(C(=O)N(C)C)cc1,2.34% (inactive),-0.426%
CCCCCCC(=O)Nc1c(-c2ccc(OC)c(OC)c2)nc2cc(C)ccn12,-2.82% (inactive),4.02%
CC(=O)N1CCC(C(=O)N2CCCC(C(=O)c3ccc(C(F)(F)F)cc3)C2)CC1 (stereo not given),0.616% (inactive),-1.09%
O=C(Nc1cccc(Cl)c1)c1cn(CC2CCCO2)cc2c(=O)n(-c3ccccc3)nc1-2 (stereo not given),6.66% (inactive),6.45%
CNC(=O)NC(=O)C(C)Sc1nnc(-c2ccco2)n1CCC(N)=O (stereo not given),1.74% (inactive),5.62%
O=C(O)c1[nH]ncc1CN1CCCC(c2[nH]ncc2Cc2ccccc2)C1 (stereo not given),2.78% (inactive),3.74%
COC(=O)C1=C(NC(=O)CSCc2ccccc2)CCS1,-1% (inactive),-1.58%
Cc1ccc(CNc2oc(-c3ccc(S(=O)(=O)N(C)Cc4ccccc4)cc3)nc2C#N)cc1,-0.355% (inactive),4.09%
O=C(CCc1ccco1)N1CCc2onc(-c3ccc(C(F)(F)F)cc3)c2C1,3.67% (inactive),-10.1%
COCc1c(Br)c(C)nc(OCC(=O)N/N=C\c2cc(Br)c(OCc3ccc(Cl)cc3)c(OC)c2)c1C#N,25.2% (inactive),27.7%
Cc1ccc(CN(Cc2ccc(F)cc2)C(=O)CNCCN2CCOCC2)s1,56.1% (active),58%
CCC(C)(NC(=O)C1Cc2ccccc2O1)c1nccs1 (stereo not given),-1.24% (inactive),-2.94%
COc1ccccc1-c1cc(C(=O)N2CCCC2)n2nc(C(C)(C)C)cc2n1,3.24% (inactive),10.6%
COc1cc(C(=O)N2CCOC(c3ccccc3)C2)cc(OC)c1C (stereo not given),77.6% (active),58.9%
CCOC(=O)c1ccc2c(c1)nc(SCc1cccc(C(=O)OC)c1)n2Cc1cccc(F)c1,-6.01% (inactive),-4.5%
CC(=O)N1CCc2c(sc(NC(=O)c3cccs3)c2-c2nc3ccccc3s2)C1,3.8% (inactive),5.03%
COc1c(C=NNC(=O)c2cc(Br)ccc2O)sc2ccccc12,-6.22% (inactive),-11.5%
CCCCNC(=O)c1c(C)c(C(=O)OCC)n(C)c1C,-1.79% (inactive),26.8%
N#C/C(=C\c1ccc2noc(-c3ccccc3)c2c1)C(=O)Nc1ccccc1C#N,22.3% (inactive),18.1%
O=C(c1cnn(-c2ccccc2)n1)N1CCCC(COCc2ccccc2)C1 (stereo not given),97.3% (active),92.7%

Structure (SMILES),activation,activation [1]
CCc1cc(=O)[nH]c(-n2nc(C)cc2NC(=O)C2c3ccccc3Oc3ccccc32)n1,10.2% (inactive),5.92%
Cc1ccn(-c2ccc(NC3CC4CCC3O4)nn2)n1 (stereo not given),7.09% (inactive),3.85%
O=C(Nc1ccc(C(F)(F)F)cc1)C1CCCN(c2ccc(-c3ccco3)nn2)C1 (stereo not given),-4.36% (inactive),-8.71%
CN(Cc1ccccc1)C1(C(=O)NCC2COCCO2)Cc2ccccc2C1 (stereo not given),2.27% (inactive),-0.863%
CCC(=O)Nc1cccc(OCC(=O)N2CCCC2c2nonc2C)c1 (stereo not given),-16.1% (inactive),-16.7%
CCN(CC)C(=O)C1(C)CCN1C(=O)Cc1ccc(-c2ccccc2)cc1 (stereo not given),4.71% (inactive),3.32%
N#CC(=C(O)CSc1ccc2c(c1)OCCO2)c1nc2ccccc2[nH]1,5.29% (inactive),3.43%
CCOc1ccc(NC(=O)CSc2nc3c(c(=O)n2CCOC)SC(C)C3)cc1 (stereo not given),3.32% (inactive),0.972%
c1csc(-c2nc(CSc3nnc(-c4cccs4)n3C3CC3)co2)c1,-0.388% (inactive),7.96%
COc1cc2c(cc1OC)C(c1ccccc1)N(C(=O)c1cc3c(s1)-c1ccccc1OC3)CC2 (stereo not given),-0.991% (inactive),6.66%
COc1ccc(CN(Cc2nc(C(=O)O)co2)C(C)c2ccccc2)c(OC)c1 (stereo not given),10.6% (inactive),6.62%
CC1CNC(=O)CCN1Cc1ccc2cccc(Cl)c2n1 (stereo not given),8.75% (inactive),6.16%
N#CC1C(=N)SC(=N)C(C#N)C1c1ccco1 (stereo not given),-5.34% (inactive),-2.82%
CCN1C(=O)CSC1=C(C#N)C(N)=O,4.07% (inactive),-0.252%
COc1ccc(NC(=O)C(C)SCc2cccc(C(F)(F)F)c2)cc1 (stereo not given),-0.635% (inactive),-2.01%
COc1ccc(C=CC(=O)c2ccc(I)cc2)cc1OC,1.5% (inactive),6.21%
COc1ccc(CC(=O)N(Cc2nc3cc(Cl)ccc3o2)C2CCCC2)cc1OC,4.51% (inactive),-5.03%
O=C(NC1C=CS(=O)(=O)C1)c1cccc2ccnn12 (stereo not given),22.3% (inactive),9.91%
CN1CC2(CCCN(C(=O)c3cccc(Cn4cccn4)c3)CC2)OC1=O (stereo not given),33.4% (inactive),15.5%
CCC(N)(C(=O)OC)c1ccccc1 (stereo not given),8.89% (inactive),3.04%
O=C(O)CCC(=O)Nc1nc2c(s1)CCCC2,1.28% (inactive),-0.361%
COc1cc(/C=C2/C(=O)N(c3ccc(Cl)c(Cl)c3)N=C2C)cc(Br)c1O,-1.16% (inactive),5.59%
Cc1c(F)cccc1C(=O)N1CCOC(c2ccccc2)C1 (stereo not given),0.877% (inactive),-1.3%
COc1ccc(CC2c3cc(OC)c(OC)cc3CC[N+]2(C)CCC(=O)OCCCCCOC(=O)CC[N+]2(C)CCc3cc(OC)c(OC)cc3C2Cc2ccc(OC)c(OC)c2)cc1OC (stereo not given),41.9% (inactive) and -3.83% (inactive) and 69.2% (active),33.2% and 2.45% and 52.5%
O=c1[nH]c(Cn2nnc3ccccc3c2=O)nc2ccccc12,-3.31% (inactive),-3.64%
CN(c1ccccc1)c1nnc(C(O)c2cc(F)c(F)c(F)c2)s1 (stereo not given),0.561% (inactive),-0.28%
COc1cc(OC)cc(C(NC(=O)Cn2ccccc2=O)c2nccn2C)c1 (stereo not given),5.09% (inactive),2.46%

Structure (SMILES),activation,activation [1]
COc1cccc(/C=C2\Oc3c(ccc4c3CN(Cc3ccncc3)CO4)C2=O)c1,66.8% (active),55.3%
CCCC(C(=O)OCCN(CC)CC)(c1ccccc1)c1ccccc1,3.25% (inactive) and -1.52% (inactive) and 68.5% (active),-42.8% and -5.9% and 58.4%
Nc1[nH]n(-c2c(Cl)cc(Cl)cc2Cl)c(=O)c1N=Nc1cccc(C(F)(F)F)c1,-0.505% (inactive),-6.22%
Cc1c(C(=O)N2CCCCC2CCc2ccc(O)cc2)oc2c(F)cccc12 (stereo not given),-1.59% (inactive),-5.83%
CCc1nc2ccc(C(=O)N(C)Cc3ccco3)cn2c1N(C)CCC(C)C,-5.57% (inactive),-12.5%
CN1CCOC(CCNC(=O)CCC(=O)N2CCCCCC2)C1 (stereo not given),1.36% (inactive),-0.93%
c1ccc(Nc2nc(-c3ccco3)nc3ccccc23)cc1,-1.91% (inactive),4.58%
CCc1ccc(C2C(C#N)C(=N)SC(=N)C2C#N)cc1 (stereo not given),0.645% (inactive),-2.49%
CN(C)CC1(O)CCCN(C(=O)c2ccc(N3CCCC3=O)cc2)C1 (stereo not given),-3.42% (inactive),-7.14%
COCCN(CC(=O)N1CCc2sccc2C1c1ccccc1)C(=O)COCc1ccccc1 (stereo not given),1.27% (inactive),4.39%
CC(c1cccs1)N(C)C(=O)c1n[nH]c(C2CC2)c1Br (stereo not given),-2.08% (inactive),0.622%
CCOc1ccc(/C=C(\C#N)c2[nH]nc(N)c2C#N)cc1OCC,-1.82% (inactive),-4%
O=c1oc2c(CN3CC4CC(C3)c3cccc(=O)n3C4)c(O)ccc2cc1-c1nc2ccccc2s1 (stereo not given),303% (active),372%
O=S(=O)(Nc1ccccc1OC(F)F)c1ccccc1F,-1.67% (inactive),-2.18%
Cc1cnccc1N1CCCN(C(=O)[C@H](N)CC(C)C)CC1,8.21% (inactive),7.83%
CCCCNc1ncnc2sc3c(c12)CCC(C)C3 (stereo not given),1.78% (inactive),2.41%
CC[C@H]1CN(Cc2cc(Cl)cc(OC)c2OC)CC[C@@]1(C)O,-5.14% (inactive),-11.2%
N#Cc1cc(Cl)c(Cl)cc1C#N,9.21% (inactive),8.51%
COc1cccc(CSc2nnc(CNC(=O)Nc3cc(OC)cc(OC)c3)n2-c2ccc([N+](=O)[O-])cc2)c1,22.3% (inactive),16.8%
COc1ccc(NCc2cccc(F)c2)cc1N1CCOC1=O,11.9% (inactive) and 1.76% (inactive),10.7% and -0.214%
CSc1[s+]sc2c1-c1ccc(C)cc1NC2(C)C,-1.46% (inactive),5.63%
O=C1CCC(C(=O)N(Cc2ccc(F)cc2)C2CC2)=NN1c1ccccc1,2.48% (inactive),1.4%
C/C=C\COC1CCCN(C(=O)COc2ccc(Cl)cc2)C1 (stereo not given),-4.16% (inactive),-5.2%
O=C1NC(c2ccc3c(c2)OCO3)C(C(=O)c2ccccc2)C(O)(C(F)(F)F)N1 (stereo not given),42.8% (active),72%
O=C(Nc1cc(F)c(N2CCCC2)c(F)c1)C1Cc2ccccc2O1 (stereo not given),2.58% (inactive),0.532%
CC(=O)Oc1ccc(Cn2c(C)c(C(=O)NCc3ccc(C#N)cc3)sc2=O)cc1,53.2% (active),43.3%

# Reference: PubChem BioAssay AID1259423 (Fisher Drug Discovery Resource Center, 2018)
